TDP1 cell noCPT: qHTS for Inhibitors of human tyrosyl-DNA phosphodiesterase 1 (TDP1): qHTS in cells in absence of CPT. DT40 Tdp1-/- hTDP1 cells, no CPT, ATP luminescence, 48 h. Potency, µM (series often up to 46.2 µM), without a hit: top-dose activity change, negative = growth inhibition, most hits filed as inhibitors. actives 15% (n = 420,000); note: potency is the fitted concentration of half-maximal effect; nearly all actives have a fitted effect of over 55% in size
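Compound effects on proliferation are scored in DT40 Tdp1-/-;hTDP1 cells in the absence of CPT. ATP levels (CellTiter-Glo luminescence) are recorded after a ≥48 hr, 37 °C incubation.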
IL-1B inflam inh: blocks inflammasome-driven IL-1 beta release | actives 4.7% (n = 360,000) | THP-1 LPS/ATP IL-1B secretion, AlphaLISA, 16 h; stronger effect = lower value | AID 743279 | activity change, % at 57.5 µM; in the data active = activity change below about -50%; inconclusive = mostly about -30% to -49%
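Secreted IL-1B measured by AlphaLISA bead assay after 16 h compound exposure of THP-1 cells; compounds (final up to 57.5 uM) added 1 h before LPS (250 ng/mL) and ATP (1.25 mM) stimulation; lower signal means less secretion.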
HT1080 IDH1KD tx: HT-1080 IDH1 knockdown cell toxicity (counter line); Potency, µM (titrated, usually from 46.1 µM), for the others: at the top dose activity, negative = toxicity, actives largely listed as cytotoxic; actives 2% (n = 360,000); HT-1080 IDH1 knockdown viability, ATP luminescence, 48 h;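 note: potency is the fitted concentration of half-maximal effect; 0% = DMSO wells and -100% = cell-free medium wells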
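Assay cells: HT-1080 with IDH1 knockdown, 750 per well, RPMI/5% FBS. Exposure: 48 h at 37 °C following 2 h pre-incubation. Read: CellTiter-Glo luminescence; fitted concentration-response, curve class assigned.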
DT40 TDP1 CPT: growth inhibition of DT40 Tdp1-/-;hTDP1 cells with camptothecin (screen for TDP1 inhibitors) | chicken DT40 Tdp1-/-;hTDP1 cells + 20 nM CPT, ATP luminescence, 48 h | Potency, µM (highest dose often 46.2 µM), for the others: at the highest dose activity change, negative = growth inhibition, actives largely listed as inhibitors | actives 12% (n = 420,000) | AID 686979; note: potency is the fitted concentration of half-maximal effect; nearly all actives have a fitted effect of over 55% in size
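Cell growth measured by CellTiter-Glo luminescence after a minimum 48 h, 37 C compound exposure with 20 nM CPT in Tdp1-knockout DT40 cells stably expressing hTDP1, seeded 400/well; qHTS titration format.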
HT1080-NT tox: kills 2HG-producing HT-1080-NT fibrosarcoma cells; HT-1080-NT fibrosarcoma viability, CellTiter-Glo ATP luminescence, 48 h; Potency, µM (doses to about 46.1 µM), for inactives: top-dose activity, negative = less viability, hits mostly cytotoxic; actives 1.6% (n = 360,000);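 note: NT is the 2HG producing partner of a matched IDH1 knockdown line; potency is the fitted concentration of half-maximal effect; 0% = DMSO-treated cells and -100% = media-only wells without cells; nearly all actives have a fitted effect of over 55% in size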
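Toxicity toward the 2HG-producing NT line was scored as %Activity, normalised to DMSO and no-cell wells, from CellTiter-Glo luminescence after 48 hours' treatment.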
Active calls of the source: *; ? = inconclusive; . = not tested or not shown. The list is not random: actives were taken first. Their share in the collection is about 19%. Unless noted, calls come from the whole dose curve; as a rule, active = well fitted curve in the direction sought with a large enough effect; inconclusive = small, poorly fitted or top-dose-only effect, or another doubt; inactive = no such curve, though single readings can be large; an effect the other way counts as inactive or inconclusive. Unless noted, % is set by controls: 0 for no effect and ±100 for the full control effect.

SMILES	TDP1 cell noCPT	IL-1B inflam inh	HT1080 IDH1KD tx	DT40 TDP1 CPT	HT1080-NT tox
CCOC(=O)C1CCCN(C(=O)c2ccc(Cn3c(=S)[nH]c4cc(C(=O)OC)ccc4c3=O)cc2)C1 (stereo not drawn)	26µM*	-2	-25%	?	0%
CC1C(O)=C(c2ccccc2)P(=O)(Cc2ccccc2)C1C (stereo not drawn)	-5%	29	18%	2%	19%
CCOC(=O)CN1C(=O)N[C@@H](c2ccco2)C(C(=O)OC)=C1C	8%	50	0%	3%	0%
COC(=O)c1c(NC(=O)COc2ccc(C(C)C)cc2)sc2c1CCCC2	23µM*	.	.	?	.
CN=Cc1nc(-c2ccccc2)oc1O	-15%	-13	-10%	-5%	-5%
CCOC(=O)N1CCC(NC(=S)Nc2ccc3nc(N4CCN(C)CC4)cc(C)c3c2)CC1	?	-100*	?	-18%	?
Cc1cc(C)nc(/N=c2/ssnc2Cl)c1	9.2µM*	-101*	-1%	7.3µM*	6%
COc1ccccc1OCCn1cc(/C=N/NC(=O)c2ccncc2)c2ccccc21	18µM*	-7	-13%	-28%	-26%
O=C(NC(c1ccc(-c2ccccc2)cc1)c1cnccn1)C1CCN(CCOc2ccc(F)cc2)CC1 (stereo not drawn)	?	-54*	16µM*	?	?
Cc1ccccc1OCc1nc2c3c(ncn2n1)-c1ccccc1CC31CCCC1	15µM*	-3	23%	?	19%
COc1ccc(-c2cc(C(=O)Nc3ccccc3O)c3ccccc3n2)cc1OC	?	21	3%	-30%	-3%
O=S(=O)(c1cccc(F)c1)N1CCN(C(=S)NCc2ccccc2)CC1	-2%	11	0%	4%	0%
COc1ccc(CN2CCN(C(=O)C3CCC(CNS(=O)(=O)c4ccc(C)cc4)CC3)CC2)c(OC)c1OC (stereo not drawn)	21µM*	-12	-2%	?	-11%
CCOC(=O)c1c(S(=O)(=O)N2CCCC(C(=O)Nc3cc(C)ccn3)C2)c(C)n(C)c1C (stereo not drawn)	-22%	.	.	-28%	.
CCOC1=C2CN(S(=O)(=O)c3ccc(C)cc3)C(c3cccc(Cl)c3)CC2N(S(=O)(=O)c2ccc(C)cc2)C(c2ccncc2)C1 (stereo not drawn)	16µM*	6	-5%	15µM*	1%
O=C1CC(=C(c2ccccc2)c2ccccc2)C(=O)N1CCCCN1CCN(c2cccc(Cl)c2)CC1	18µM*	?	?	15µM*	?
O=C(NC(=S)Nc1cccc2ncccc12)c1ccccc1	?	-14	-2%	?	-3%
COc1ccc(CC(=O)N[C@@H](C)C(=O)N2CCC3(CC2)NCCc2[nH]cnc23)cc1	-3%	24	14%	21%	26%
CSc1ccccc1NC(=O)Nc1ccc(Cl)cc1	-30%	?	?	21µM*	14µM*
COc1ccc(S(=O)(=O)N2CCCCCC2)cc1C(=O)N(C)CC(=O)Nc1ccccc1C(F)(F)F	?	-19	1%	?	4%
CC(=O)Nc1ccc(NC(=O)C2(C)Cc3c(-c4ccc(NC(C)=O)cc4)ccnc3O2)cc1 (stereo not drawn)	2%	-18	5%	1%	19%
O=C(COC(=O)c1cccnc1Cl)NCc1cccs1	-3%	-6	13%	1%	0%
CN(CC(=O)Nc1ccccc1Cl)C(=O)COC(=O)Cc1c(F)cccc1Cl	12%	-23	7%	-2%	-1%
COc1ccc(NC(=O)CSc2nc3ccccc3nc2N2CCCCC2)cc1	?	21	-14%	?	-3%
Cc1ccc2oc(=O)c(/C=C(\O)CC(C)C)nc2c1	-87%	18	-1%	23µM*	0%
SMILES	TDP1 cell noCPT	IL-1B inflam inh	HT1080 IDH1KD tx	DT40 TDP1 CPT	HT1080-NT tox
CN(CC(=O)Nc1ccc(F)cc1)C(=O)COc1ccc(C(=O)c2ccccc2)cc1	21µM*	-18	-12%	?	-12%
COc1ccc(-c2cc(C(=O)N(C)CC(=O)Nc3cccc(F)c3)c3ccccc3n2)cc1OC	21µM*	-2	?	21µM*	?
O=C(NCCOc1ccccc1Cl)C(=O)c1c[nH]c2ccccc12	?	-20	-21%	?	-27%
Cc1ccc(-c2nc(CS(=O)CC(=O)NC(C)CCc3ccccc3)c(C)o2)cc1 (stereo not drawn)	-26%	-10	-3%	-17%	-8%
O=C(Cn1ccc(=O)[nH]c1=O)c1ccc([N+](=O)[O-])o1	2.1µM*	?	?	5.2µM*	?
CCC(C(=O)Nc1cc(F)ccc1F)n1nc(C)c2c(C)n(-c3ccc(C)cc3)nc2c1=O (stereo not drawn)	16µM*	-9	-6%	15µM*	-18%
C=CCNc1ncnc2ccccc12	-28%	24	1%	?	-3%
CCCCN1CNC(=S)N(Cc2ccccc2)C1	8%	-3	1%	-1%	7%
CCOC(=O)C1C2C=CC3(CN(Cc4cccs4)C(=O)C13)O2 (stereo not drawn)	21µM*	-1	25%	?	20%
C[C@]12c3[nH]c4ccc(Cl)cc4c3CCN1C(=O)[C@@H](CC(=O)NCC13CC4CC(CC(C4)C1)C3)C[C@@H]2C(=O)N1CCOCC1	13µM*	?	?	10µM*	23µM*
COc1ccccc1Cn1c(=S)[nH]c2cc(C(=O)N3CC(C)CC(C)C3)ccc2c1=O (stereo not drawn)	?	?	-11%	?	-7%
CCOc1cccc(-c2c(C(=O)N/N=C(\C)c3cccnc3)nnn2-c2nonc2N)c1	3%	16	1%	-3%	2%
COc1cccc(-c2cnc3c(NC(C)=O)cc(-c4ccncc4)cn23)c1	16µM*	-5	?	?	?
CN(CC(=O)Nc1cccc(F)c1)C(=O)Cc1ccsc1	-20%	5	2%	-19%	10%
COc1cc(S(=O)(=O)Nc2ccc(C)cc2)ccc1N=Cc1c(C)c(C#N)c(=O)n(C)c1O	13µM*	1	4%	?	12%
COc1ccc(N/C(=N/c2nc(C)cc(C)n2)NC(=O)c2ccccc2)cc1	?	58	7%	-27%	10%
COc1ccc(N(C(=O)/C=C/c2ccc(OC)c(OC)c2)C2=CC3CCC(C2)N3C)cc1 (stereo not drawn)	3%	-26	-7%	0%	-2%
COc1ccc(C(NC(=O)C2CCN(CCc3ccccc3)CC2)c2ccccn2)cc1 (stereo not drawn)	-6%	0	0%	-4%	?
CC(NC(=O)c1cccc(S(=O)(=O)N2CCN(Cc3ccccc3)CC2)c1)c1ccc(Cl)cc1 (stereo not drawn)	?	-6	-16%	?	-11%
